Assay results: publication PMC4336329 (PLoS ONE, 2015)
The campaign covered roughly 310,000 compounds. About 14,000 (4.5%) showed an effect of 50% or more. The effect is printed as a negative number. The list comes from a sample in which strong results are over-represented; it also holds similar structures and randomly drawn compounds.

The molecules below were run against human ether-à-go-go-related gene (hERG) potassium channel (human, UniProt Q12809) (assay: primary screen, population patch clamp on CHO cells stably expressing hERG; higher = less effect of the substance).
Chain of human ether-à-go-go-related gene (hERG) potassium channel (Q12809 whole entry, looked up): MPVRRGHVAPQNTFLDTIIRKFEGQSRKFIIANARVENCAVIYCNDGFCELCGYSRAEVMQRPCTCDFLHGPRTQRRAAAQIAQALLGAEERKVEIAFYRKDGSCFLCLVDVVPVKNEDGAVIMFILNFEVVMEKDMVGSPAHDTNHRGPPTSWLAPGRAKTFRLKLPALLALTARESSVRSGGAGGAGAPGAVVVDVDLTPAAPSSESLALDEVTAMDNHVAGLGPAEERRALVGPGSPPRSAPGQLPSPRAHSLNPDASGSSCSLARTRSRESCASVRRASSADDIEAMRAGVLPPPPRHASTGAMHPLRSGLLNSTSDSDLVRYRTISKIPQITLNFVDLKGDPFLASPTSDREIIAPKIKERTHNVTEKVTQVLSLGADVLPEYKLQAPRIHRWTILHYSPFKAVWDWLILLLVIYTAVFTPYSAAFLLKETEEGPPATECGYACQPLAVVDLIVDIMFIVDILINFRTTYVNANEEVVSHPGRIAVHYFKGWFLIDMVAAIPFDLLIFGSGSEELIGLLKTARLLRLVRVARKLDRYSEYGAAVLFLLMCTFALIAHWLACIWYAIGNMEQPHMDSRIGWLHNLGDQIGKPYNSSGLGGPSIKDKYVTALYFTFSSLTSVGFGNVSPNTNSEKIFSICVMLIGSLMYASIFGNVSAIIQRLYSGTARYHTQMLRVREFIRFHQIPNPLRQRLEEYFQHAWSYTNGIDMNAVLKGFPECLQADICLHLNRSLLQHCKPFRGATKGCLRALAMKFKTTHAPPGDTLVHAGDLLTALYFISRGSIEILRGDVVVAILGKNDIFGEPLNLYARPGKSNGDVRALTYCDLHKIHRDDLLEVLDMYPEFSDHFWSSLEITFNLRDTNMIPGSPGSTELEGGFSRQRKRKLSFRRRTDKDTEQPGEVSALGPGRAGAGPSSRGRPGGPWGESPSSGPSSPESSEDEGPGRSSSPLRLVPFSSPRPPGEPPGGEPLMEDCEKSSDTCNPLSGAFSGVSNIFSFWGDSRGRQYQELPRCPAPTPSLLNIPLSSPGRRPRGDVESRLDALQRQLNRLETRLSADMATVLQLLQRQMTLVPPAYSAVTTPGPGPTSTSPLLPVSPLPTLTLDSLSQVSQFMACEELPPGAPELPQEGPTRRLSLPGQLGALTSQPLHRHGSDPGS
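Note: peak tail current of the secondary pulse compared with the same well before compound.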

SMILES	hERG current change (%, negative = inhibition) at 10uM [%]
CCCCN(C)CC(O)Cn1cc(/C=C/C(=O)c2cccs2)c2ccccc21 (stereo not drawn)	-33.7
Cc1c(C(=O)N2CCN(C(=O)c3ccco3)CC2)oc2c(Cl)cccc12	-34.3
CCOC(=O)C1(Cc2ccc(Cl)cc2)CCN(Cc2nccn2CC)CC1	-67.6
CCCn1c2ccccc2c2nnc(SCCN3CCOCC3)nc21	-9.15
Cc1ccc(NC(=O)c2cc([N+](=O)[O-])ccc2Cl)c(O)c1	-4.12
CC(=O)NC(Cc1cc(C)ccc1C)C(=O)N1CCN(C(=O)c2ccccc2Br)CC1 (stereo not drawn)	-0.358
O=C(Nc1c2c(nn1-c1ccc([N+](=O)[O-])cc1)CS(=O)(=O)C2)c1ccco1	-64.7
Cc1cccc(C(=O)N2CCCC(N3CCN(c4cccc(Cl)c4)CC3)C2)n1 (stereo not drawn)	-17.5
CCCCN1C(=O)C(=O)N(CC(=O)Nc2cc(S(=O)(=O)N(C)C)ccc2C)C1=O	6.6
Cc1ccc(CN2[C@@H](CC(C)C)COCCS2(=O)=O)cc1	-2.46
COc1ccc(/C=C/C(=O)c2cccc(-n3cnnn3)c2)cc1O	13.5
CC(=O)OC[C@H]1O[C@@H](Sc2cccc3cccnc23)[C@H](OC(C)=O)[C@@H](OC(C)=O)[C@@H]1OC(C)=O	-11.4
Cn1cc([N+](=O)[O-])c(C(=O)N/N=C/c2cc3c(cc2Br)OCO3)n1	3.63
Cc1ccc(CN2CCN(CCC(C)C)C(CCO)C2)s1 (stereo not drawn)	-29.5
CCOC(=O)N1CCN(CC(=O)Nc2cccc(Br)c2)CC1	-18.9
Cc1noc(C)c1COC(=O)Cc1ccc(Cl)cc1	-5.13
O=C(Nc1ccccc1)N1CCC(n2c(=O)[nH]c3ccccc32)CC1	-8.18
Clc1ccc2c(NCc3ccccc3)ccnc2c1	-45.5
CCOc1ccc(NC(=S)NCc2nc3ccccc3[nH]2)cc1	-74
Cn1ncc(Br)c1C(=O)N/N=C/c1cccc(OC2CSC2)c1	-8.23
O=C(NCCc1ccccc1)c1ccccc1SCC(=O)N1CCCC1	-51.3
Cc1nc2ccccc2c2oc(C(=O)N3CCC(C)CC3)cc12	-30.5
COc1cccc(-n2nnc3c(=O)n(CC(=O)OCc4ccccc4)cnc32)c1	9.39

SMILES	hERG current change (%, negative = inhibition) at 10uM [%]
O=c1c2ccccc2oc2cc(NCCCN3CCOCC3)ccc12	-29.7
CCS(=O)(=O)NCc1nnc2n1-c1ccc(Cl)cc1C(c1ccccc1)=NC2	12.6
CCOc1ccc(CCNC(=O)c2nnc(Cc3ccc(F)cc3)o2)cc1OCC	-1.78
O=C(c1ccccc1)N1CCN(C(=O)c2cc3nc(-c4ccccc4)cc(C(F)(F)F)n3n2)CC1	-51.1
CN(C)C(=S)NC1(C)CCS(=O)(=O)C1 (stereo not drawn)	6.89
COc1ccc(-c2nnc(NC(=O)C3CCCN3S(=O)(=O)c3cccs3)o2)cc1 (stereo not drawn)	-3.47
NNC(=O)CN1C(CN2CCOCC2)=Nc2ccc(Br)cc2C1c1ccccc1 (stereo not drawn)	-48.9
CSCc1nnc2n1-c1ccc(Cl)cc1C(c1ccccc1)=NC2	-17
CC(C)c1ccc(OCC(O)CN2CCN(c3ccccc3)CC2)cc1.Cl (stereo not drawn)	-47.3
CCCc1cc(C(=O)N2CCCC(N3CCN(c4ccc(F)cc4)CC3)C2)no1 (stereo not drawn)	-73
CCN1CCN(c2cc(C)c3cc(NC(=O)c4cccnc4Cl)ccc3n2)CC1	-6.83
Cn1nc(-c2ccc(NCCO)c([N+](=O)[O-])c2)c2ccccc2c1=O	-2.29
CCC(=O)c1ccc(OCC(=O)OCC(=O)c2c(N)n(C)c(=O)n(C)c2=O)cc1	5.93
CC(=O)N(CCC(Cc1ccccc1)c1ccc2c(c1)OCO2)Cc1ccccc1F (stereo not drawn)	7.53
C[C@@H]1CC=C[C@H]2[C@H]1C(=O)N(Cc1ccccc1)[C@H]2c1ccc(/C=C/c2ccccc2)cc1F	4.34
COc1ccc(CC(=O)Nc2c(C(=O)N3CCN(c4ccccc4)CC3)oc3ccccc23)cc1OC	-32.4
Nc1[nH]n2c(=O)c3c(nc2c1N=Nc1ccc(Cl)cc1)CCCC3	-8.56
CC1Cc2cc(/C(O)=C3\C(=O)C(=O)N(CCN(C)C)C3c3ccccc3F)ccc2O1 (stereo not drawn)	2.94
COc1ccc(-c2nc(CN3CCN(Cc4cccc(Cl)c4)CC3)c(C)o2)cc1	-33.1
COc1ccc(C(=O)C[n+]2cccc(C)c2C)cc1[N+](=O)[O-].[Br-]	-13.2
CCCCC(CC)CNC(=O)c1cccs1 (stereo not drawn)	8.33
CC(=O)c1ccc([N+](=O)[O-])cc1	15.7
O=C(CSc1nc(-c2ccccc2)nc2ccc(F)cc12)Nc1cccc(C(=O)O)c1	2.54

SMILES	hERG current change (%, negative = inhibition) at 10uM [%]
Cc1cc2cc(CNC(=O)c3ccc4c(c3)OCO4)ccc2[nH]1	-1.85
Clc1ccc(-c2noc(/C=C/c3ccccc3)n2)cc1	18.2
CCOC(=O)C1(CC2CCCCO2)CCN(Cc2cn[nH]c2-c2cccc(F)c2)CC1 (stereo not drawn)	-53.9
Cc1c(O)ccc2c(O)c(NC(=O)c3ccc4c(c3)CCC(C)(C)O4)c(=O)oc12	6.09
COc1cccc(C(=O)NCCCN2CCN(CCCNC(=O)c3cccc(OC)c3)CC2)c1	-85.4
Cc1ccc(NC(=O)c2cc([N+](=O)[O-])ccc2NCc2cccnc2)cc1	-82.7
CC(CCc1ccccc1)NC(=O)C1CCCN(c2nnc(-n3cccc3)s2)C1 (stereo not drawn)	-11.2
CC(C)N1C(=S)SC2CS(=O)(=O)C=C21 (stereo not drawn)	-5.07
Fc1ccc(-[n+]2nc(Nc3ccccc3)sc2-c2ccc(OCc3ccccc3)cc2)cc1.[Cl-]	-20.5
Cc1cc(Cl)c(OCCCCN2CCOCC2)c(Br)c1	-30.2
Cc1ccc(S(=O)(=O)N(C)c2ccc(C(=O)NCCc3ccccc3)cc2)cc1	-6.94
CCCCNC(=O)c1cccc(S(=O)(=O)N2CC3(C)CC2CC(C)(C)C3)c1 (stereo not drawn)	-26.7
CCCc1[nH]n(-c2nc3ccccc3s2)c(=O)c1C=NCC(C)C	-75.4
O=C1C=C(O)CC(c2ccco2)C1 (stereo not drawn)	9.75
NC(=O)c1ccc(NC(=O)CCCc2nc(-c3ccccc3Cl)no2)cc1	18.4
CN(C)CC/C=C1/c2ccccc2Sc2ccc(Cl)cc21.Cl	-56.8
CCN(CC)S(=O)(=O)c1cc(NS(=O)(=O)c2cccc(Cl)c2Cl)ccc1C	-1.79
Br.CCCN(CCC)C1CCc2ccc(O)cc2C1 (stereo not drawn)	-70
CSc1cccc(NC(=S)N2CCC(N(C)C(C)C)CC2)c1	-16.2
CCOC(=O)c1c(CSc2ccccc2)oc2cc(Br)c(O)c(CN(C)C)c12.Cl	8.53
COc1ccc(C2c3c(ncn(Cc4ccco4)c3=N)Oc3ccc4ccccc4c32)cc1 (stereo not drawn)	-7.04
CN(C)CCCN(C(=O)c1ccc(S(=O)(=O)N(C)Cc2ccccc2)cc1)c1nc2c(F)cccc2s1.Cl	-38.2
COc1ccc(NS(=O)(=O)c2cccc(C(=O)N3CCCC3)c2)cc1	2.23

SMILES	hERG current change (%, negative = inhibition) at 10uM [%]
Nc1cc2c(cc1[N+](=O)[O-])OCCOCCOCCO2	0.413
CCn1cc(C(=O)OCC(=O)N(C)Cc2ccccc2)c(=O)c2ccc(C)nc21	-11.1
Cl.Clc1cccc(Cl)c1CNC1CCCC1	13.5
COC(=O)c1ccc(Cn2nnc3c(=O)[nH]c(C4CCN(S(=O)(=O)c5ccc(F)cc5)CC4)nc32)cc1	-70.3
C=CCNC(=S)N1CCN(c2ccccc2Cl)CC1	-6.87
CCOc1cc(C(=O)N(C)CC(=O)Nc2cccc(F)c2)ccc1OCC(=O)N1CCCCC1	-14.1
N#Cc1ccc(OCC(=O)Nc2ccc3[nH]c(=O)[nH]c3c2)cc1	-4.57
Cc1nn(CC(=O)Nc2ccc(Cl)c(S(=O)(=O)N(C)C)c2)c(C)c1[N+](=O)[O-]	-61.3
COc1cc(C(Nc2ccc3c(c2)OCO3)C(=O)NC2CCCCC2)cc(OC)c1OC (stereo not drawn)	-61.7
CCN(CC(=O)NCc1ccc(Cl)cc1)C(=O)CCC(=O)c1ccc(F)cc1	-61.9
O=c1cc(CSc2nc(NCc3ccccc3)c3ccccc3n2)nc2ccc(Cl)cn12	-59.3
CCCCNC(=O)CSc1nnc(-c2cccc(S(=O)(=O)N3CCOCC3)c2)o1	-18.1
COc1ccc(CNC(=O)C/C(C)=N/NC(=O)COc2ccc(Br)cc2)cc1	-33.3
CCCC1Cc2c(sc(N)c2C#N)CO1 (stereo not drawn)	2.5
CC1(C)CC(=O)C(C(=O)c2ccccc2)C(=O)C1Cl (stereo not drawn)	3.06
N#CCc1c(C#N)c(N)nc(N2CCN(c3ccc(F)cc3)CC2)c1C#N	-63.9
CCc1ccc(NC(=S)NC2CC3CCC(C2)N3Cc2ccco2)cc1 (stereo not drawn)	-45.5
COc1cc(NS(=O)(=O)c2ccc(N/C=C(\C#N)c3nc4cc(Cl)ccc4o3)cc2)nc(OC)n1	-7.44
Cc1ccc(NC(=O)CN(C)C(=O)c2ccc(-n3cncn3)c([N+](=O)[O-])c2)cc1	-49.2
O=c1[nH]c(SCc2ccc(Cl)cc2)nc2ccsc12	-67
COc1ccc2nc(NC(=O)C34CC5CC(CC(NC(C)=O)(C5)C3)C4)sc2c1	-11.1
